In the supplement of paper PMC3842684:

What follows are compounds tested on P. falciparum NF54-pfs16-GFP early (I-III) stage gametocytes (assay: relative % inhibition of viable gametocyte number; higher = more gametocytocidal). Settings: 0.5 µM; stage: early (I-III) gametocyte; incubation 72 h.
Procedure, shortened: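 Early-stage (I/IIa, day 2) or late-stage (day 8) NF54 pfs16-GFP gametocytes were isolated by magnet and plated in 384-well poly-D-lysine imaging plates at 10% parasitaemia and 0.1% haematocrit, with compound in duplicate at 5 or 0.5 µM. After 72 h at 37°C under 5% CO2 and 5% O2, MitoTracker Red was added overnight. Confocal imaging scored elongated GFP objects whose MitoTracker signal passed a cut-off as viable gametocytes. Relative inhibition was normalised against vehicle and positive-control wells on the same plate.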

| Compound | relative % inhibition [%] |
| --- | --- |
| Cc1ccc(-c2cc3c(SCC(=O)Nc4cc(C(F)(F)F)ccc4Cl)nccn3n2)cc1 | -5.62 |
| COc1ccccc1CNC(=O)CCn1c(=O)[nH]c2ccsc2c1=O | 16.9 |
| CCOC(=O)C1=C(c2ccccc2)N=c2sc(=Cc3cc(C)n(-c4ccc(F)cc4)c3C)c(=O)n2C1c1cccc(OC)c1OC (stereo not drawn) | 14.6 |
| O=C(NCc1ccco1)C1CCN(S(=O)(=O)c2ccc(Cl)cc2)CC1 | 7.81 |
| Cc1ccc2nc(C)cc(Nc3cccc(C(F)(F)F)c3)c2c1 | -7.3 |
| Cc1sc(NC(=O)c2ccccc2)c(C(c2cccs2)N2CCN(c3ccccc3)CC2)c1C (stereo not drawn) | 17.7 |
| COc1ccc(CCn2c(=N)c(C(=O)NCc3cccnc3)cc3c(=O)n4cccc(C)c4nc32)cc1 | 45.1 |
| Cc1cccc(N2C(=O)C3C(C2=O)C2(c4ccccc4)C(=O)C3(c3ccccc3)C(c3ccc4c(c3)OCO4)=C2c2ccc3c(c2)OCO3)c1 (stereo not drawn) | 56.2 |
| Cc1ccc(F)cc1NC(=O)c1cc(Cl)ccc1Nc1ccccc1 | 23.8 |
| Cc1ccc(Cn2c(N3CCC(C(=O)NCc4cccs4)CC3)nc3ccccc32)cc1 | 10.4 |
| CCCCCCOC(=O)C1=C(C)NC(=O)NC1c1ccccc1F (stereo not drawn) | 9.08 |
| O=C1c2ccccc2C2=Nc3ccccc3SC(c3cccc(F)c3)C12 (stereo not drawn) | 30.8 |
| N#Cc1nc(Cc2cccc3ccccc23)oc1N1CCN(C(c2ccccc2)c2ccccc2)CC1 | -3.05 |
| C=CCc1c(C)nc2ccccc2c1O | 5.51 |
| Cc1ccc(CSCc2ccc(C(=O)NC3CC3)o2)cc1 | 1.49 |
| O=C(CSc1ccc2nnc(-c3cccc(F)c3)n2n1)Nc1ccc2c(c1)OCO2 | 10.3 |
| Cc1cccc(Nc2nc(N)c3ccccc3n2)c1 | -18.5 |
| FC(F)(F)c1ccc(Nc2nnnc3ccccc23)cc1 | 7.13 |
| Cc1cc(C)c2c(c1)OCN(Cc1ccccc1Cl)C2 | 59.9 |
| O=C(NC1CCCCC1)C(c1cccs1)N(CCc1ccccc1)C(=O)c1ccco1 (stereo not drawn) | 0.574 |

| Compound | relative % inhibition [%] |
| --- | --- |
| COCCn1c(C)nc2ccccc2c1=O | 9.29 |
| CCOc1ccc(C2N(C)c3ccccc3N2C)cc1 | 5 |
| CC(C)(C)CC(C)(C)NCC(O)COc1ccc2c(c1)CCC2 (stereo not drawn) | -11.4 |
| O=[N+]([O-])c1ccc(C=NNc2nc3ccccc3[nH]2)cc1 | 26.8 |
| CCOc1ccc(Nc2c3ccccc3nc3ccccc23)cc1 | -20.8 |
| Cc1c(C)n(CC(O)CNC2CCCCC2C)c2ccccc12 (stereo not drawn) | 41.6 |
| O=C(Nc1ccc(N2CCCCC2)c(Cl)c1)c1ccc(Br)o1 | 5.95 |
| COc1ccc(CN2CCCC(C(=O)c3ccc(C(F)(F)F)cc3)C2)c(O)c1 (stereo not drawn) | -2.13 |
| OCCNc1nc(Nc2ccc(Cl)c(Cl)c2)nc2ccccc12 | -6.33 |
| COc1ccc(CCN2CCC(CN(C)Cc3cnn(-c4ccccc4)c3)CC2)cc1 | 4.18 |
| Cc1ccc(Nc2nc(-c3ccccn3)cs2)cc1 | 69.6 |
| O=C(NCc1ccco1)C1CCN(S(=O)(=O)c2ccc(Br)cc2)CC1 | -6.48 |
| CCCN(CCC)CCCNC(=O)c1cc2c(-c3ccc(OC)c(OC)c3)nn(C)c2s1 | 29.6 |
| CCOc1c(Br)cc(C2C(C(=O)OC)=CN(C)C=C2C(=O)OC)cc1OC | 17.4 |
| OC(CNC1CCCCC1)Cn1c2ccccc2c2ccccc21 (stereo not drawn) | 14.8 |
| CCOC(=O)c1c(C)n(-c2ccc(Cl)cc2)c2ccc(OC(=O)C=Cc3ccccc3)cc12 | 15.8 |
| COc1ccc2nc(C)cc(Nc3ccccc3O)c2c1 | 6.33 |
| O=C(NCCCN1CCC(N2CCCCC2)CC1)C1=Cc2cc(Br)ccc2OC1 | 42.8 |
| CCn1c2c(c(=N)c3c1CCC3)CCCC2 | -1.17 |

Same assay, conditions: 5 µM; stage: early (I-III) gametocyte; incubation 72 h

| Compound | relative % inhibition [%] |
| --- | --- |
| Cc1ccc(-c2cc3c(SCC(=O)Nc4cc(C(F)(F)F)ccc4Cl)nccn3n2)cc1 | -12 |
| COc1ccccc1CNC(=O)CCn1c(=O)[nH]c2ccsc2c1=O | 2.5 |
| CCOC(=O)C1=C(c2ccccc2)N=c2sc(=Cc3cc(C)n(-c4ccc(F)cc4)c3C)c(=O)n2C1c1cccc(OC)c1OC (stereo not drawn) | 96.5 |
| O=C(NCc1ccco1)C1CCN(S(=O)(=O)c2ccc(Cl)cc2)CC1 | 3.24 |
| Cc1ccc2nc(C)cc(Nc3cccc(C(F)(F)F)c3)c2c1 | 60.2 |
| Cc1sc(NC(=O)c2ccccc2)c(C(c2cccs2)N2CCN(c3ccccc3)CC2)c1C (stereo not drawn) | 12.8 |
| COc1ccc(CCn2c(=N)c(C(=O)NCc3cccnc3)cc3c(=O)n4cccc(C)c4nc32)cc1 | 70.9 |
| Cc1cccc(N2C(=O)C3C(C2=O)C2(c4ccccc4)C(=O)C3(c3ccccc3)C(c3ccc4c(c3)OCO4)=C2c2ccc3c(c2)OCO3)c1 (stereo not drawn) | 66.1 |
| Cc1ccc(F)cc1NC(=O)c1cc(Cl)ccc1Nc1ccccc1 | 73.8 |
| Cc1ccc(Cn2c(N3CCC(C(=O)NCc4cccs4)CC3)nc3ccccc32)cc1 | 35.6 |
| CCCCCCOC(=O)C1=C(C)NC(=O)NC1c1ccccc1F (stereo not drawn) | 4.18 |
| O=C1c2ccccc2C2=Nc3ccccc3SC(c3cccc(F)c3)C12 (stereo not drawn) | 27.4 |
| N#Cc1nc(Cc2cccc3ccccc23)oc1N1CCN(C(c2ccccc2)c2ccccc2)CC1 | 2.44 |
| C=CCc1c(C)nc2ccccc2c1O | 13.3 |
| Cc1ccc(CSCc2ccc(C(=O)NC3CC3)o2)cc1 | -7.92 |
| O=C(CSc1ccc2nnc(-c3cccc(F)c3)n2n1)Nc1ccc2c(c1)OCO2 | 1.63 |
| Cc1cccc(Nc2nc(N)c3ccccc3n2)c1 | -18.1 |
| FC(F)(F)c1ccc(Nc2nnnc3ccccc23)cc1 | 2.85 |
| Cc1cc(C)c2c(c1)OCN(Cc1ccccc1Cl)C2 | 93.6 |
| O=C(NC1CCCCC1)C(c1cccs1)N(CCc1ccccc1)C(=O)c1ccco1 (stereo not drawn) | 17.5 |

| Compound | relative % inhibition [%] |
| --- | --- |
| COCCn1c(C)nc2ccccc2c1=O | 10.1 |
| CCOc1ccc(C2N(C)c3ccccc3N2C)cc1 | 15.9 |
| CC(C)(C)CC(C)(C)NCC(O)COc1ccc2c(c1)CCC2 (stereo not drawn) | 78.8 |
| O=[N+]([O-])c1ccc(C=NNc2nc3ccccc3[nH]2)cc1 | 59.1 |
| CCOc1ccc(Nc2c3ccccc3nc3ccccc23)cc1 | 84 |
| Cc1c(C)n(CC(O)CNC2CCCCC2C)c2ccccc12 (stereo not drawn) | 98.7 |
| O=C(Nc1ccc(N2CCCCC2)c(Cl)c1)c1ccc(Br)o1 | 8.62 |
| COc1ccc(CN2CCCC(C(=O)c3ccc(C(F)(F)F)cc3)C2)c(O)c1 (stereo not drawn) | 93.7 |
| OCCNc1nc(Nc2ccc(Cl)c(Cl)c2)nc2ccccc12 | -11 |
| COc1ccc(CCN2CCC(CN(C)Cc3cnn(-c4ccccc4)c3)CC2)cc1 | 65.3 |
| Cc1ccc(Nc2nc(-c3ccccn3)cs2)cc1 | 93.5 |
| O=C(NCc1ccco1)C1CCN(S(=O)(=O)c2ccc(Br)cc2)CC1 | -2.56 |
| CCCN(CCC)CCCNC(=O)c1cc2c(-c3ccc(OC)c(OC)c3)nn(C)c2s1 | 43.5 |
| CCOc1c(Br)cc(C2C(C(=O)OC)=CN(C)C=C2C(=O)OC)cc1OC | 88.4 |
| OC(CNC1CCCCC1)Cn1c2ccccc2c2ccccc21 (stereo not drawn) | 66 |
| CCOC(=O)c1c(C)n(-c2ccc(Cl)cc2)c2ccc(OC(=O)C=Cc3ccccc3)cc12 | 26.8 |
| COc1ccc2nc(C)cc(Nc3ccccc3O)c2c1 | 20.9 |
| O=C(NCCCN1CCC(N2CCCCC2)CC1)C1=Cc2cc(Br)ccc2OC1 | 102 |
| CCn1c2c(c(=N)c3c1CCC3)CCCC2 | 25.3 |
